Test results from the supplement of paper PMC11732987, “Enantioselective OTUD7B fragment discovery through chemoproteomics screening and high-throughput optimisation” (Communications Chemistry, 2025).

Key:
Experiment in all cases: log2 ratio of Biotin-Ahx-Ub-VS probe labelling (fragment/DMSO); higher = less target engagement (more negative = stronger competition), active = hit call of the paper (q ≤ 0.05, log2 ratio ≤ -1)
Conditions in all cases: compound concentration: 200 uM; treatment time: 3 h
USP42 = molecular target: T1, USP42 (UniProt Q9H9J4)
T1 sequence (whole entry): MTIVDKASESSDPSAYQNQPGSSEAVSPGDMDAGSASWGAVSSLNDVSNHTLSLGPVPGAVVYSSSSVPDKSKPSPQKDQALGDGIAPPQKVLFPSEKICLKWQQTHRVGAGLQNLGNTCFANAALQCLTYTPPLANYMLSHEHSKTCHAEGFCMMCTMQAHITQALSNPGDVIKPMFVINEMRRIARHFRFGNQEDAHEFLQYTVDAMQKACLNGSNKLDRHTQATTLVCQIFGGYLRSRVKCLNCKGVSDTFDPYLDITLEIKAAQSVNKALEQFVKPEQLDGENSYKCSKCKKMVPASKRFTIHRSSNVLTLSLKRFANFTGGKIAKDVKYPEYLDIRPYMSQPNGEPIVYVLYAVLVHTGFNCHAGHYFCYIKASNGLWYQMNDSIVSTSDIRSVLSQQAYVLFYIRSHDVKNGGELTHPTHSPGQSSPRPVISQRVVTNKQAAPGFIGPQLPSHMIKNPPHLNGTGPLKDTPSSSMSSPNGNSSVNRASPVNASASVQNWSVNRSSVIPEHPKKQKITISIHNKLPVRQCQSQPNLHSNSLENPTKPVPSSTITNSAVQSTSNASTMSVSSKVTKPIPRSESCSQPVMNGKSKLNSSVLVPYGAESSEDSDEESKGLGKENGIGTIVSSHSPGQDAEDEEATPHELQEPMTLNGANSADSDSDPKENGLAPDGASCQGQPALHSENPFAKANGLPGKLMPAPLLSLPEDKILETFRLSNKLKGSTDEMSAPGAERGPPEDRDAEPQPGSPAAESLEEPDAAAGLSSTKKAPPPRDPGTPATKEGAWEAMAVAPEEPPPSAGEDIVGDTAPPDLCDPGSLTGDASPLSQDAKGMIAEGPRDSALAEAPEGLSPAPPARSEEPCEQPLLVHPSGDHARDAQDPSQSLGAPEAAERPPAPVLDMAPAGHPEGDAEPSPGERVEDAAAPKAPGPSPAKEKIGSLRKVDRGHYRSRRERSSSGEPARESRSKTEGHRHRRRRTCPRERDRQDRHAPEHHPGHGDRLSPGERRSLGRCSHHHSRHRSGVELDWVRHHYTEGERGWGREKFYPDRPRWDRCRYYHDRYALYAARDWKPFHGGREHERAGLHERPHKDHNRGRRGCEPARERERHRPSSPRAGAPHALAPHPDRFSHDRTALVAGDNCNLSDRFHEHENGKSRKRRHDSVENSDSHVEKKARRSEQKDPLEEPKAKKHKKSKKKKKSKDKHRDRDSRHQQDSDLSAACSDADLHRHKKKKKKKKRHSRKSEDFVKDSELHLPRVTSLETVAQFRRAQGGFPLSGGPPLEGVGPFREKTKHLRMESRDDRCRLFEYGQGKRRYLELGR
Procedure, shortened: (§1)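 Average log2 ratios of fragment over vehicle were obtained by unpaired t-test from global-median-normalised Spectronaut label-free quantities. Proteins with ≥2 unique peptides were included. HEK293T lysate (495 µg per sample) was treated in triplicate with fragment at 200 µM or vehicle for 3 h, then with Biotin-Ahx-Ub-VS at 0.5 µM final for 1 h, and labelled DUBs were NeutrAvidin-enriched and run by diaPASEF LC-MS/MS.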

USP46 = USP46 (UniProt P62068)
Procedure, shortened: as §1

USP47 = molecular target: T2, USP47 (UniProt Q96K76)
T2 sequence (whole entry): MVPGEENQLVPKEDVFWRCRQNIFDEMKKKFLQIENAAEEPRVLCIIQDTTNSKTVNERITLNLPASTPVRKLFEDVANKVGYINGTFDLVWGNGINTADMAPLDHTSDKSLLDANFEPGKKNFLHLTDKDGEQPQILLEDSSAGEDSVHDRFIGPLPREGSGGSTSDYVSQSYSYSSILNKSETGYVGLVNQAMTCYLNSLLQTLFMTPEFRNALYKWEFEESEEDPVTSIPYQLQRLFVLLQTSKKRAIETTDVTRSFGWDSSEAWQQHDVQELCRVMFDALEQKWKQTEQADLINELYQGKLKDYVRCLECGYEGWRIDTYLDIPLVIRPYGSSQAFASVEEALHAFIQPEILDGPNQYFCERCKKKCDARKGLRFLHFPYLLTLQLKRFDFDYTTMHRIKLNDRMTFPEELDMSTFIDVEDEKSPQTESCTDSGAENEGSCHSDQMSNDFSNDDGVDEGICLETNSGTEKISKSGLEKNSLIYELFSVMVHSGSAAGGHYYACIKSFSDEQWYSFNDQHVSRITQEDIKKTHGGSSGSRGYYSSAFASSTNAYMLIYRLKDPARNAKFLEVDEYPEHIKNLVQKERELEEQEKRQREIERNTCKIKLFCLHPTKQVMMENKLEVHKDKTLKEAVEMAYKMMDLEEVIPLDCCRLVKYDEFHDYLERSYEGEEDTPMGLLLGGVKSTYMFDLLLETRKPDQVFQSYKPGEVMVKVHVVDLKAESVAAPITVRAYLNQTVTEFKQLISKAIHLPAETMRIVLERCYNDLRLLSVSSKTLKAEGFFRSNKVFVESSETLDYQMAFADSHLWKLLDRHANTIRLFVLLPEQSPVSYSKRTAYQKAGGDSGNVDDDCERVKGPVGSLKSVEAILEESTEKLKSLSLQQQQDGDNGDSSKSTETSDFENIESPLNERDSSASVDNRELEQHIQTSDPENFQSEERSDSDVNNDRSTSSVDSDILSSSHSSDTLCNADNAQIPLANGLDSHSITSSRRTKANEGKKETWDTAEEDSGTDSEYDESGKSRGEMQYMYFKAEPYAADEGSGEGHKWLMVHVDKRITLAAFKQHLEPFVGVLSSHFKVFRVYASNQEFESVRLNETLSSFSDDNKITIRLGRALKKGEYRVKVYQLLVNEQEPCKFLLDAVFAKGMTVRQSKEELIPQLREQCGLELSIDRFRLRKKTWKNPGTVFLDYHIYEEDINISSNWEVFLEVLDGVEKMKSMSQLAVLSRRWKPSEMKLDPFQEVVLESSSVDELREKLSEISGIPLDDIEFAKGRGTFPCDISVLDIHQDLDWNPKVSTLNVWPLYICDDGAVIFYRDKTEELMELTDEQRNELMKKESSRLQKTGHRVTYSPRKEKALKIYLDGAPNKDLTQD
Procedure, shortened: as §1

USP48 = molecular target: T3, USP48 (UniProt Q86UV5)
T3 sequence (whole entry): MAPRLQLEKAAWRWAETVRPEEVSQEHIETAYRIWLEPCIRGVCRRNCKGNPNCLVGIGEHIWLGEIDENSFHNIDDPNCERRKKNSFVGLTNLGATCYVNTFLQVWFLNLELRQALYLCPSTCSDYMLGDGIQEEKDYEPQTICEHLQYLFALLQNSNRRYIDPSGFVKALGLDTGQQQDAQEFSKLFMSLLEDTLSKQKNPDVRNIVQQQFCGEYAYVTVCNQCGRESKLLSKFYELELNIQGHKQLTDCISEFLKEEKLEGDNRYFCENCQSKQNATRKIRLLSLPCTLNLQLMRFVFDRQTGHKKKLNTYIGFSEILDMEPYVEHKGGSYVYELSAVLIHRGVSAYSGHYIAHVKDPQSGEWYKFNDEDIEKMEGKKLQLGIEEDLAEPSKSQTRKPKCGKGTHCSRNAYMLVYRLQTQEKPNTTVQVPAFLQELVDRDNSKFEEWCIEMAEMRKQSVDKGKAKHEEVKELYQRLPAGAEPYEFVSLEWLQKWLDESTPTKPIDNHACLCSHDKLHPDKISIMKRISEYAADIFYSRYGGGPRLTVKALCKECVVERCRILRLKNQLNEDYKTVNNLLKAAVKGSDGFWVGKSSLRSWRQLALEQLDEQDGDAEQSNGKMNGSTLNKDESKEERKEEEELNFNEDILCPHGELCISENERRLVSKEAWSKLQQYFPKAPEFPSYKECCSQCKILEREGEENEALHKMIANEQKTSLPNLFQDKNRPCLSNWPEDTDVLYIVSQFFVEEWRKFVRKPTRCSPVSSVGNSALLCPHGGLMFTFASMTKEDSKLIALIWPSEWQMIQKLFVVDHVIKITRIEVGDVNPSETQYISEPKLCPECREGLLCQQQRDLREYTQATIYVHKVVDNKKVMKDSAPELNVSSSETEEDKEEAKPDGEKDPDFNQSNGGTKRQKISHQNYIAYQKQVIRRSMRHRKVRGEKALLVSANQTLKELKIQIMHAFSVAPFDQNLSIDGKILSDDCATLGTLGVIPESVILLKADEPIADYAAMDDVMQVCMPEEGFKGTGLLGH
Procedure, shortened: as §1

USP5 = molecular target: T4, USP5 (UniProt P45974)
T4 sequence (whole entry): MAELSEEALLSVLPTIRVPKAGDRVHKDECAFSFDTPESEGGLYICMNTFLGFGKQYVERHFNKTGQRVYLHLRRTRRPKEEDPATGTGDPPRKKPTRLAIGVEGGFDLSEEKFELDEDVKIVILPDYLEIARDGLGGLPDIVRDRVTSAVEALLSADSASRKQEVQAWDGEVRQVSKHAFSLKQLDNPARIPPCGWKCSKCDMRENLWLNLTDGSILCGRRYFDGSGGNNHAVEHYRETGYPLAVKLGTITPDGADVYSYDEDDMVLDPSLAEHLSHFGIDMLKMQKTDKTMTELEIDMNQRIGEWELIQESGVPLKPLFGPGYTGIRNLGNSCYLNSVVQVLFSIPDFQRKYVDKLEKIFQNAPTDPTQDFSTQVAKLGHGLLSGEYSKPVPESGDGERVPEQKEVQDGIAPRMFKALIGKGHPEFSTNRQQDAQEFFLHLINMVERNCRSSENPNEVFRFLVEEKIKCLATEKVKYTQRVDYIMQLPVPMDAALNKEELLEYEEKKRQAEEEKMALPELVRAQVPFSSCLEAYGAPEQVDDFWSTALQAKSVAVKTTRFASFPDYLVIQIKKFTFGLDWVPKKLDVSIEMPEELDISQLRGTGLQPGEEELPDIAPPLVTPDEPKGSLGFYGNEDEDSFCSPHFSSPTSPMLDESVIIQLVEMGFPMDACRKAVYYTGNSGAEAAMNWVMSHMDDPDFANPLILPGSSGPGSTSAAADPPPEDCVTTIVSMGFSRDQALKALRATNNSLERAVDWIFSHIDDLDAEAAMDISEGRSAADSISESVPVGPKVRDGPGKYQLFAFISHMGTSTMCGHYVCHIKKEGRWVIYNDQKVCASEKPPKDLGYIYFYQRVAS
Procedure, shortened: as §1

USP54 = USP54 (UniProt Q70EL1)
Procedure, shortened: as §1

USP7 = USP7 (UniProt Q93009)
Procedure, shortened: as §1

USP8 = molecular target: T5, USP8 (UniProt P40818)
T5 sequence (whole entry): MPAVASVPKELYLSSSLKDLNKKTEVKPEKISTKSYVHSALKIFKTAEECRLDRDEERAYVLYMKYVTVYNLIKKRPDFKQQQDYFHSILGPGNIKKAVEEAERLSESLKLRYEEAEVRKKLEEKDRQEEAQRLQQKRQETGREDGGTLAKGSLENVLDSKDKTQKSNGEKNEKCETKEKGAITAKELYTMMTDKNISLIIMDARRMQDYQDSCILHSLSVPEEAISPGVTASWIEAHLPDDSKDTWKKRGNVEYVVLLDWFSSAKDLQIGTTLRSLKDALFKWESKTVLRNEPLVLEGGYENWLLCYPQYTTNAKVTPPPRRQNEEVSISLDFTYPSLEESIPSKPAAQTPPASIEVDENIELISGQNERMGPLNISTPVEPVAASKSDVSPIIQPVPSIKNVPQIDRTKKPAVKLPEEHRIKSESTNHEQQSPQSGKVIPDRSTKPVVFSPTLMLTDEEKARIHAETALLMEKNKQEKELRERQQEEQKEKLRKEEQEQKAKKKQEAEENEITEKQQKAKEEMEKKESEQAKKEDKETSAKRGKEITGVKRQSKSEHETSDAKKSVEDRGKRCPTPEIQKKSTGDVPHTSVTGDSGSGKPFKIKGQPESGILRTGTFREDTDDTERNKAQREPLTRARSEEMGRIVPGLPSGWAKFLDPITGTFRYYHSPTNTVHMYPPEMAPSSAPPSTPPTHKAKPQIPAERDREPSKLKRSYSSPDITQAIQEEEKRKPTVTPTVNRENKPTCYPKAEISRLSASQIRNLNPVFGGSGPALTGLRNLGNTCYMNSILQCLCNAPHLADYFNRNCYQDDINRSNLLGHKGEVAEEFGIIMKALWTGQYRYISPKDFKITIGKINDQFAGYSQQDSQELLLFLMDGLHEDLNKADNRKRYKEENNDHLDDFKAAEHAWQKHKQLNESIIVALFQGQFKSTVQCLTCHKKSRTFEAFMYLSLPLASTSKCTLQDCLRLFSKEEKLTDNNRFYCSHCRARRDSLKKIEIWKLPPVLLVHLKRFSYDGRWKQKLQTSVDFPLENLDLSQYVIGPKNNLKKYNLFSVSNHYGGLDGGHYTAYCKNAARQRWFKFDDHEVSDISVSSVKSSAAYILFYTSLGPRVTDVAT
Procedure, shortened: as §1

USP9X = USP9X (UniProt Q93008)
Procedure, shortened: as §1

UniProt O00487 = molecular target: UniProt O00487
Procedure, shortened: as §1

Measured: log2 ratio of Biotin-Ahx-Ub-VS probe labelling

Sequence of USP54 (Q70EL1 whole entry): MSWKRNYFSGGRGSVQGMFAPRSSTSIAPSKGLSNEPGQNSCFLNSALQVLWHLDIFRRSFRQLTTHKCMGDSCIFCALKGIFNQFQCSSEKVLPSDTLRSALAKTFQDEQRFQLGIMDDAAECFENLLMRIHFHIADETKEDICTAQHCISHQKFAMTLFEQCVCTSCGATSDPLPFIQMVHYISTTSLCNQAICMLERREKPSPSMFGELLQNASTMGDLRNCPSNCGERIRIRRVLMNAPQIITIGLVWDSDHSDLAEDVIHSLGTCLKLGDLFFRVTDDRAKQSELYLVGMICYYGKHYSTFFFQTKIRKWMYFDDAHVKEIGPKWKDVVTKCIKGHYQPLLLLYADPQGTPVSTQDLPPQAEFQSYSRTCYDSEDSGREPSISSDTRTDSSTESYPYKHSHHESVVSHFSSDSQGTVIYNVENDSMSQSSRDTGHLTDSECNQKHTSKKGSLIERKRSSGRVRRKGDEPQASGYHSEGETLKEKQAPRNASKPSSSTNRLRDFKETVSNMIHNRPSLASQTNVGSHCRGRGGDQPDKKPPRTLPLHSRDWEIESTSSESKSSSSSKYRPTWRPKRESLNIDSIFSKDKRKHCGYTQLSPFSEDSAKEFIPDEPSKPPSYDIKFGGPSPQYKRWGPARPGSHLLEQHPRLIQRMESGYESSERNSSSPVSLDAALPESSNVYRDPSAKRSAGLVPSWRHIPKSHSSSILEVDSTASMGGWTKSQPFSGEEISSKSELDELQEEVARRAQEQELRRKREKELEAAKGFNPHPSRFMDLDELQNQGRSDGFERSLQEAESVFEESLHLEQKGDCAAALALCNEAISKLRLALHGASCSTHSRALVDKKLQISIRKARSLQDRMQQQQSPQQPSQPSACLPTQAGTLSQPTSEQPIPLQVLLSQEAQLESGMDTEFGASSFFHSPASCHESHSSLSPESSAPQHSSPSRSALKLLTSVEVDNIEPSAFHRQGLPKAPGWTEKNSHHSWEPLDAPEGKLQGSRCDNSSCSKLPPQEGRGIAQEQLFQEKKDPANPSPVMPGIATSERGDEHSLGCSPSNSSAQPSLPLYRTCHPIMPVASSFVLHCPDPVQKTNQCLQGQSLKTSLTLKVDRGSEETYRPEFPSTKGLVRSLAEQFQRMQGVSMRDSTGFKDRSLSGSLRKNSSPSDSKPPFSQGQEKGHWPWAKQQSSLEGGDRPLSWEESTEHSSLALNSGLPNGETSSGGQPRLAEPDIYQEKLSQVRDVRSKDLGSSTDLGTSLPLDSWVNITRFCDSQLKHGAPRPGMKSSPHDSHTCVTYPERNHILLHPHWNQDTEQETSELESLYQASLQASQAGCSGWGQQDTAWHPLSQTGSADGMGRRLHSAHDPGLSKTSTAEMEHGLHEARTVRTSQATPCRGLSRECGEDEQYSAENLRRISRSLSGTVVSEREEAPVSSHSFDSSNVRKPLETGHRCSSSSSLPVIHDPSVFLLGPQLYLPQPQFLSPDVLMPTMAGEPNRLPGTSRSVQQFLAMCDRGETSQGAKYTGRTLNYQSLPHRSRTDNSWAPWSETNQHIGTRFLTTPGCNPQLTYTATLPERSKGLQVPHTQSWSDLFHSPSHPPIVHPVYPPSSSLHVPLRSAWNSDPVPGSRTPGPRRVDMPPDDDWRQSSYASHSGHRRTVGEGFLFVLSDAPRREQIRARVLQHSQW
Sequence of UniProt O00487 (O00487 whole entry): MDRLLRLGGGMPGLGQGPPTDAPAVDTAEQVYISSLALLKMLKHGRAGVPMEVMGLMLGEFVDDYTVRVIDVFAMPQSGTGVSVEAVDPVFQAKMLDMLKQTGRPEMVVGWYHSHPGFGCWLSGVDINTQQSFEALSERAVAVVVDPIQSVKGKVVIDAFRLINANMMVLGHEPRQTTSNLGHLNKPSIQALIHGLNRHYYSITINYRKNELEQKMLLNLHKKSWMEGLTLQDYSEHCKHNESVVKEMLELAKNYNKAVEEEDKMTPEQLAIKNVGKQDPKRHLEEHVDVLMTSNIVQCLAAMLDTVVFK
Sequence of USP9X (Q93008 whole entry): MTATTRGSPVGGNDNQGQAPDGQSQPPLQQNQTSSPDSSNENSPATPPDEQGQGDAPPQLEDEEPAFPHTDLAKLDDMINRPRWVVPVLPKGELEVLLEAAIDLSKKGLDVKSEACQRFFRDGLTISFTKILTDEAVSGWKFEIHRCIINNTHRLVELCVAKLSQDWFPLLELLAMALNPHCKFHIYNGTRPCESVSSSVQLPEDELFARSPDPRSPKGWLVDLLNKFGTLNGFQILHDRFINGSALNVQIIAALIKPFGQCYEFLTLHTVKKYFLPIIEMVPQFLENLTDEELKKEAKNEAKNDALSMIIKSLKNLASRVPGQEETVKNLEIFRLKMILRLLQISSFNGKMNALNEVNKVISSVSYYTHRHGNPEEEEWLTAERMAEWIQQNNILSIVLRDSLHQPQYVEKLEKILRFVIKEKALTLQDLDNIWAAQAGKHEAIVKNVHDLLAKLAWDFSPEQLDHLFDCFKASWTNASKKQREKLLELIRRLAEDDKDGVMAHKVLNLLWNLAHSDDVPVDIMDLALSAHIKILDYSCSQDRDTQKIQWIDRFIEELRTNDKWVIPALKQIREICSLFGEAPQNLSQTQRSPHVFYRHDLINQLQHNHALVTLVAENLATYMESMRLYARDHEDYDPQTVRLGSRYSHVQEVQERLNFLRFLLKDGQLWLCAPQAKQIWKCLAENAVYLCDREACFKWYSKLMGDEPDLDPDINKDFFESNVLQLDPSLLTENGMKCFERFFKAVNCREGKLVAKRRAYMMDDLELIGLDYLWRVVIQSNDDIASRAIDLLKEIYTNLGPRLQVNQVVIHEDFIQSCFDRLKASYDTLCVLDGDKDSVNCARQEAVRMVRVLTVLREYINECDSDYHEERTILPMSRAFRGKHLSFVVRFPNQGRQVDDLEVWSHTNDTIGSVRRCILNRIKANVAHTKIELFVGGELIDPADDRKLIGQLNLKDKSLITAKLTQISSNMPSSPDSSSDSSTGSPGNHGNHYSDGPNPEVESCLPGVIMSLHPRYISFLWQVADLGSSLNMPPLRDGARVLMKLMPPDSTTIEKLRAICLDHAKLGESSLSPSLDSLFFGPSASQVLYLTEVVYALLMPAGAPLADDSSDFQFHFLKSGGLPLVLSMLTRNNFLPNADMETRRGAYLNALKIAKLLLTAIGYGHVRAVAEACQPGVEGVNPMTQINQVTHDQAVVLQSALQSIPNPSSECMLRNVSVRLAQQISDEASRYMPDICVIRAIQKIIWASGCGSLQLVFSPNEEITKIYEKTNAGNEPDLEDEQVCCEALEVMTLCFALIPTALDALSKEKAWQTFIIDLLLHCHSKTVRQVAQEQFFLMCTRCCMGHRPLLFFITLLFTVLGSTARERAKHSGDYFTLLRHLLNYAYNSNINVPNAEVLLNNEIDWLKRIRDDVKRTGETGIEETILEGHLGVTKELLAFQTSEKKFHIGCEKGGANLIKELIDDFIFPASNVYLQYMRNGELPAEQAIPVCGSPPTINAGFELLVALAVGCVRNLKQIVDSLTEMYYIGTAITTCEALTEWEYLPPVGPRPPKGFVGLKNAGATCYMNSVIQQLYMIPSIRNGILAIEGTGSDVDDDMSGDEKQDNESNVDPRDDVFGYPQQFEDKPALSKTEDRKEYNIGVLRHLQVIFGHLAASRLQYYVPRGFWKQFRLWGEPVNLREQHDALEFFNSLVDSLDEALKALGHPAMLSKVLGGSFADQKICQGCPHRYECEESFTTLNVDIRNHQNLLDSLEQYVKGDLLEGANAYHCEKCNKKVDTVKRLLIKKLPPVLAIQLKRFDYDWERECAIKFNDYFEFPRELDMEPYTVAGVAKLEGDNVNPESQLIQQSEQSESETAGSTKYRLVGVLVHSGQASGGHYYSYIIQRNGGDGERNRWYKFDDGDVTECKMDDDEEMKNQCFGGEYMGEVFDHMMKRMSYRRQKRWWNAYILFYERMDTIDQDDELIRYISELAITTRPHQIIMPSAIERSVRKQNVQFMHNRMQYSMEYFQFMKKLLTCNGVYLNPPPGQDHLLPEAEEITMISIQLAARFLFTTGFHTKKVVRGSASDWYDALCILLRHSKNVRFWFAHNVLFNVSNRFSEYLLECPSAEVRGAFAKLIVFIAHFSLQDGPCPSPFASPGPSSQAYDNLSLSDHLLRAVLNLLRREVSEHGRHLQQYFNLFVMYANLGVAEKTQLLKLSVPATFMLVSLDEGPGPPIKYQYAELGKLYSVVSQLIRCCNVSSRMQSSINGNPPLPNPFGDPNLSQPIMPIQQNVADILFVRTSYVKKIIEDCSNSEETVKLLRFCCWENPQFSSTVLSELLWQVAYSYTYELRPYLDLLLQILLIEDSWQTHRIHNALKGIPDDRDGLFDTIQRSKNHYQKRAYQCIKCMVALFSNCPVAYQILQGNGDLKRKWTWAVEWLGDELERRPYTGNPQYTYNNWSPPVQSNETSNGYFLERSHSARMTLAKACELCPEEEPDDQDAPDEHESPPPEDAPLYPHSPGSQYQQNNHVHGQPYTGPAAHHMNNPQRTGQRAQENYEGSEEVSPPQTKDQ
Sequence of USP46 (P62068 whole entry): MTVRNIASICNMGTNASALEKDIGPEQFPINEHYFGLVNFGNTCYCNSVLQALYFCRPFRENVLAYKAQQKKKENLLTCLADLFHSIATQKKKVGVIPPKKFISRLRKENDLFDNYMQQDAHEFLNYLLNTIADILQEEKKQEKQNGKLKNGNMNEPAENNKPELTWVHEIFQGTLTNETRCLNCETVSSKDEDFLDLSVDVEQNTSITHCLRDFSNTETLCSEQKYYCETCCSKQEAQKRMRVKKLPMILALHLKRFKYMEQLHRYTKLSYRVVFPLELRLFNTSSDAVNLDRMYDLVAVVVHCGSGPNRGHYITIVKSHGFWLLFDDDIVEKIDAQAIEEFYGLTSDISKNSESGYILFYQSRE

Cc1nc(CC2CCN(C(=O)CCl)CC2)no1
inactive: USP42 0.631 | USP46 -0.332 | USP47 -0.726 | USP48 -0.576 | USP5 -0.492 | USP54 0.803 | USP7 -0.904 | USP8 -0.755 | USP9X -0.815 | UniProt O00487 -0.084
